# Measured values as given in PubChem BioAssay AID1159607 (Small Molecule Screening Facility, UW Madison, 2016).
# Screen size: about 70,000 compounds; about 400 (0.57%) were called active. Rule as the data show it: active = FP signal below about 40; inactive = the rest. Many of the other results were omitted from the sample, so actives are more common in it than they were.
# Tested on: RMI core complex (RMI1/RMI2) binding to FANCM MM2 peptide, human
# Test: disruptors of RMI1/RMI2 association with MM2 peptide – biochemical, fluorescence polarization, human, primary screen (AID 1159607)
# Conditions: RMI core complex with F-MM2 peptide, at 33 µM, stronger effect = lower value
row,Structure (SMILES),FP signal (polarization)
1,COC(CC(=O)O)c1nc2ccccc2s1 (stereo not drawn),59 (inactive)
2,CCCc1cc(=O)[nH]c2nnc(SCC(=O)Nc3nc4ccc(C)cc4s3)n12,47 (inactive)
3,O=C(Cn1cc(-c2nnc(-c3ccccc3)o2)c2ccccc21)N1CCCC1,130 (inactive)
4,Nc1c(C(=O)c2ccc(Cl)cc2)sc2nc(-c3cccs3)cc(C(F)(F)F)c12,19 (inactive)
5,CCOC(=O)N1CCc2c(sc(NC(=O)c3ccccc3I)c2C#N)C1,63 (inactive)
6,COC(=O)c1c(NC(=O)CCS(=O)(=O)c2ccc(Cl)cc2)sc2c1CCC(C)C2 (stereo not drawn),96 (inactive)
7,O=C1NC(=O)c2cc(S(=O)(=O)N(CCO)CCO)cc3cccc1c23,56 (inactive)
8,CC(C)CCN1C(=O)C(C)(C)COc2ccc(NC(=O)Cc3ccc(F)cc3)cc21,77 (inactive)
9,CCOC(=O)c1ccc2nc(NC(=O)/C=C/c3ccccc3Cl)sc2c1,62 (inactive)
10,COC1C=CC23c4cc5c(cc4CN(CC2O)[C@@H]3C1)OCO5 (stereo partly drawn),63 (inactive)
11,O=C(c1ccc(=O)n(Cc2cccc(F)c2)n1)N1CCN(Cc2ccccc2)CC1,59 (inactive)
12,Cc1cccnc1N=Cc1cc(Cl)cc(Cl)c1O,29 (active)
13,Cc1ccc(NC(=O)C(=O)Nc2cc(F)ccc2F)cc1N1CCCC1=O,54 (inactive)
14,CCOC(=O)N1CCN(C(=O)COc2coc(CN3CCc4ccccc43)cc2=O)CC1,57 (inactive)
15,CCCOc1ccc(Cn2c3ccccc3c3nc4ccccc4nc32)cc1,60 (inactive)
16,CCN1CCOc2ccc(NC(=O)c3cc4ccccc4oc3=O)cc2C1=O,62 (inactive)
17,CCOc1ccccc1C(=O)NCC(=O)N1CCOC(c2ccccc2)C1 (stereo not drawn),73 (inactive)
18,COc1ccc(-c2cc(-c3cccs3)nc3sc(C(N)=O)c(N)c23)cc1,33 (active)
19,COc1cc(-c2noc(-c3cc(-c4ccccc4)n[nH]3)n2)cc(OC)c1OC,95 (inactive)
20,CC(=O)SCC(=O)Nc1sccc1C#N,66 (inactive)
21,Cc1ccc(S(=O)(=O)NCCCCCC(=O)Nc2ccncc2)cc1,56 (inactive)
22,COc1ccc(Oc2cccc(Cl)c2CNC(=O)c2ccccc2N)cc1,60 (inactive)
23,Nc1cc(=O)[nH]c(SCC(=O)Nc2ccc(S(N)(=O)=O)cc2)n1,61 (inactive)
